Reference: PubChem BioAssay AID651711 (Broad Institute, 2012)
Where “and” joins values, the source holds several entries; their conditions need not be identical. Equal values may be shown once. About 180 (0.051%) of roughly 350,000 compounds were called active.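 How the source made its calls: active means mean replicate inhibition above about 25%, with every replicate also reaching it (limit read from the data, passing the limit was not always enough); inconclusive means only one of those two criteria met; inactive means neither criterion met.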 What follows is part of a selection rich in actives, with near analogues and random picks from the rest.

Each compound was assayed against Protein disulfide-isomerase A6 (Homo sapiens) (UniProt Q15084) (assay: inhibitors of ERp5-driven insulin aggregation, primary screen, biochemical, turbidity, absorbance 650 nm, single point (AID 651711)). Conditions: 90 min, at 9.99 µM, hits give high values.
Protein disulfide-isomerase A6 (Homo sapiens), sequence (Q15084 whole entry, looked up): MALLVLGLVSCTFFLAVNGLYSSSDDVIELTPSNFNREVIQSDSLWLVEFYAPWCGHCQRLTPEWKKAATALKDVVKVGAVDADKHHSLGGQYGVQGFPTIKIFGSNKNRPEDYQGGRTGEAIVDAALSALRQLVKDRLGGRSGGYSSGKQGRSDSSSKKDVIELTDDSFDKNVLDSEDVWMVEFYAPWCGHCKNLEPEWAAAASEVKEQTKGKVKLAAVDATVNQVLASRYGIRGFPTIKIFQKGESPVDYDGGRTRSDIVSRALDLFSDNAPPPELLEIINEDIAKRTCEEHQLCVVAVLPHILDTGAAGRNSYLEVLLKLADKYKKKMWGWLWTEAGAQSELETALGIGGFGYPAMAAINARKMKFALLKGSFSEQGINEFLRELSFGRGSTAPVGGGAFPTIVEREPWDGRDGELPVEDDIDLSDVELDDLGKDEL

inhibition, inactive:
CC(C)C#Cc1cnc2c(c1)C(=O)N([C@H](C)CO)C[C@@H](C)[C@H](CN(C)Cc1ccccc1)O2 -2.64%, C[C@@H]1CN([C@@H](C)CO)C(=O)Cc2cc(NC(=O)C3CCCCC3)ccc2O[C@@H]1CN(C)Cc1ccc(C(=O)Nc2ccccc2N)cc1 -3.91%, O=C(N[C@@H]1CC[C@@H](CC(=O)N2CCc3ccccc3C2)O[C@H]1CO)C1CCC1 -0.402%, COCC(=O)Nc1ccc2c(c1)C(=O)N(C)[C@@H]1CC[C@@H](CC(=O)NCCCN(C)C)O[C@@H]1CO2 -2.7%, COc1cccc(-c2cnc3c(c2)C(=O)N([C@@H](C)CO)C[C@H](C)[C@H](CN(C)C(C)=O)O3)c1 1.61%, O=C(C[C@H]1CC[C@@H]2[C@H](COC[C@H](O)CN2Cc2ccccc2F)O1)NC1CCC1 -3.28%, C/C=C/c1ccccc1[C@H]1[C@@H](C#N)N(C(C)=O)[C@@H]1CO 0.399%, CO[C@H]1CN(C)C(=O)c2cc(NC(=O)C3CCC3)ccc2OC[C@H](C)N(CC2CCCCC2)C[C@@H]1C -3.58%, CCC(=O)Nc1ccc2c(c1)OC[C@@H](C)N(Cc1cncnc1)C[C@H](C)[C@@H](OC)CN(C)C2=O 1.32%, C[C@H](CO)N1C[C@H](C)[C@@H](CN(C)Cc2ccc(C(=O)O)cc2)Oc2ccc(NS(=O)(=O)c3cn(C)cn3)cc2CC1=O -1.33%, C[C@H](CO)N1C[C@H](C)[C@H](CN(C)S(=O)(=O)c2cccc(F)c2)OCc2cnnn2CCCC1=O -5.61%, O=C(Nc1cccc(F)c1)N1CC(=O)N2[C@H](C1)[C@H](c1ccc(-c3ccccc3F)cc1)[C@@H]2CO -0.993%, C[C@@H]1CN([C@H](C)CO)C(=O)Cc2cc(NC(=O)CCN3CCOCC3)ccc2O[C@H]1CN(C)CC1CC1 -3.37%, C[C@@H]1CN([C@@H](C)CO)C(=O)c2cc(NS(=O)(=O)c3ccccc3)ccc2O[C@@H]1CN(C)Cc1ccc(C(=O)O)cc1 -2.81%, C[C@@H]1CN([C@H](C)CO)C(=O)c2cc(-c3cncnc3)cnc2O[C@@H]1CN(C)Cc1ccc(Oc2ccccc2)cc1 -1.07% and -77.5%, C[C@@H]1CCCCO[C@@H](CN(C)Cc2ccccc2)[C@H](C)CN([C@H](C)CO)C(=O)c2cc(NC(=O)Nc3cccc4ccccc34)ccc2O1 0.587%, C/C=C/c1ccc2c(c1)O[C@H](CN(C)C(=O)Cc1ccccn1)[C@H](C)CN([C@H](C)CO)S2(=O)=O -3.16%, O=C(C[C@@H]1C[C@@H]2c3cc(NC(=O)c4ccc5c(c4)OCO5)ccc3O[C@@H]2[C@H](CO)O1)NCC1CC1 -3.55%, COc1ccc(S(=O)(=O)N(C)C[C@H]2Oc3ccc(N(C)C)cc3C(=O)N([C@@H](C)CO)C[C@@H]2C)cc1 -9.71%, COc1ccc(CN(C)C[C@@H]2Oc3c(NC(=O)C4CC4)cccc3C(=O)N([C@@H](C)CO)C[C@H]2C)cc1 1.33%, CCCNC(=O)C[C@H]1C[C@H]2c3cc(NC(=O)COC)ccc3O[C@H]2[C@H](CO)O1 2.76%, C[C@@H]1CN([C@H](C)CO)C(=O)Cc2cc(NC(=O)Nc3cccc4ccccc34)ccc2O[C@@H]1CN(C)Cc1ccc(C(=O)O)cc1 2.16%, Cc1noc(C)c1NC(=O)N(C)C[C@@H]1Oc2ccc(NC(=O)C3CC3)cc2C(=O)N([C@H](C)CO)C[C@@H]1C 7.46%, O=S(=O)(c1ccccc1)N1CCCCN2[C@@H](CO)[C@H](c3ccc(C#Cc4cccnc4)cc3)[C@@H]2C1 -0.401%, COc1ccc(NC(=O)N(C)C[C@@H]2Oc3ccc(NS(=O)(=O)c4ccc(OC)cc4)cc3CC(=O)N([C@H](C)CO)C[C@H]2C)cc1 8.49%, O=C(NC1CCC1)[C@H]1[C@H](CO)[C@H]2Cn3c(ccc(-c4ccccc4)c3=O)[C@@H]1N2Cc1cocn1 -0.224%, O=C1CN(Cc2ccc(F)cc2)C[C@H]2[C@@H](c3ccc(Br)cc3)[C@H](CO)N12 4.49%, CCCN1C[C@@H](C)[C@@H](OC)CN(C)C(=O)c2ccc(NC(=O)CC(F)(F)F)cc2OC[C@H]1C 9.49%, Cc1ccc(-c2ccccc2[C@H]2[C@@H](C#N)N(c3ncc(-c4ccccc4)s3)[C@@H]2CO)cc1 -0.798%, COCC(=O)Nc1ccc2c(c1)C(=O)N(C)[C@@H]1CC[C@H](CC(=O)NCC3CC3)O[C@@H]1CO2 7.57%, O=C(Nc1ccccc1)N1CC(=O)N2[C@@H](CO)[C@H](c3ccc(C#CC4CCCC4)cc3)[C@@H]2C1 1.6%, O=C(C[C@@H]1C[C@H]2c3cc(NC(=O)NC4CCCC4)ccc3O[C@H]2[C@@H](CO)O1)NC1CCCCC1 5.32%, CN(C)CC(=O)N1[C@@H](CO)[C@H](c2ccccc2)C12CN(C(=O)c1cccc(F)c1)C2 2.27%, C[C@H](CO)N1C[C@H](C)[C@H](CN(C)C(=O)CCC(F)(F)F)OCCCC[C@H](C)Oc2ccc(NS(=O)(=O)c3ccc(F)cc3)cc2C1=O 6.41%, Cc1noc(C)c1S(=O)(=O)Nc1ccc2c(c1)C(=O)N([C@H](C)CO)C[C@H](C)[C@H](CN(C)S(C)(=O)=O)OCCCC[C@H](C)O2 -0.161%, CN(C)CC(=O)Nc1ccc2c(c1)[C@H]1C[C@H](CC(=O)NCc3ccccn3)O[C@@H](CO)[C@H]1O2 -3.52%, COCC#Cc1ccc([C@@H]2[C@@H](CO)N3C(=O)CN(C(=O)C4CCCC4)C[C@@H]23)cc1 0.681%, CO[C@@H]1CN(C)C(=O)c2cc(NS(=O)(=O)c3cccc(F)c3)ccc2OC[C@@H](C)NC[C@@H]1C 3.66%, CN1C(=O)c2cc(NC(=O)C3CCCC3)ccc2OC[C@@H]2O[C@@H](CC(=O)NCCc3ccncc3)CC[C@@H]21 -3.7%, O=C(C[C@@H]1CC[C@H](NC(=O)NC2CCCCC2)[C@H](CO)O1)NCc1ccc(F)cc1 -0.201%, COCC#Cc1cnc2c(c1)C(=O)N([C@H](C)CO)C[C@H](C)[C@H](CN(C)C(=O)CCN1CCCCC1)O2 -2%, C[C@H](NC(=O)[C@H]1N[C@H]2c3ccc(-c4ccc(C(=O)N(C)C)cc4)c(=O)n3C[C@H]2[C@@H]1CO)c1ccccc1 -1.53%
